Bioassay records: PubChem BioAssay, National Center for Advancing Translational Sciences (NCATS)
Rows were chosen to be rich in hits. Some 6.7% of all compounds tested hit in one or more screens of this group.
MCF10A rereplic = inducers of DNA re-replication in MCF 10A breast cells. Potency, µM (highest dose often 46.1 µM), for inactives: at the highest dose activity, positive = re-replication, usual class: activators. MCF 10A DNA re-replication, Hoechst nuclear intensity, 48 h. 350,000 compounds, 2.9% hits. AID 624296; also: % of control where 0% means no effect; nearly all actives have a fitted effect of over 50% in size
KB-3-1 tox = kills parental KB-3-1 adenocarcinoma cells; KB-3-1 viability, CellTiter-Glo ATP luminescence, 72 h; Potency, µM (top dose mostly 46.1 µM), actives largely listed as cytotoxic; 400,000 compounds, 1.4% hits; AID 1347075; also: % is scaled to controls: 0 for no effect and ±100 for the full control effect; nearly all actives have a fitted effect of over 60% in size
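Cytotoxicity in the drug-sensitive parental line KB-3-1 was scored as loss of CellTiter-Glo luminescence following 72 h incubation with compound. Values come from curve fitting of normalized concentration-response data.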
KB-V1 cytotox = kills drug-selected multidrug resistant KB-V1 cells | Potency, µM (series often up to 46.1 µM), most hits filed as cytotoxic | AID 1347076 | 400,000 compounds, 3.4% hits | KB-V1 MDR cells viability, CellTiter-Glo, 72 h; also: % is scaled to controls: 0 for no effect and ±100 for the full control effect; nearly all actives have a fitted effect of over 60% in size
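Compound-treated KB-V1 multidrug-resistant cells, 72 h, 37 degrees C; viability by CellTiter-Glo. Fitted qHTS curves give the values.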
PINK1 expr mod = changes PINK1 expression; AID 624263; Potency, µM (doses to about 76.6 µM), without a hit: top-dose activation (PINK1 increase), actives largely listed as activators; 410,000 compounds, 0.2% hits; PINK1 immunofluorescence, high-content cytometry, 24 h; active = well fitted activation curve with a large enough effect; inconclusive = small, poorly fitted or top-dose-only effect; cell line not stated here; also: % of control where 0% means no effect; nearly all actives have a fitted effect of over 65% in size
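Decision-based qHTS: stable cells, 24 h exposure to five compound concentrations, CCCP as control. Fixed cells stained for PINK1 plus nuclear, mitochondrial and cell markers, cytometer read.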
SW480 rereplic = inducers of DNA re-replication in SW480 colon cancer cells | SW480 DNA re-replication, Hoechst DNA content imaging, 48 h | Potency, µM (top dose mostly 46.1 µM), without a hit: at the highest dose re-replication activation, actives largely listed as activators | 340,000 compounds, 1.8% hits | AID 624297; also: % of control where 0% means no effect; nearly all actives have a fitted effect of over 55% in size
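Image-based DNA-content assay: after two days of treatment, nuclei were labelled with the DNA dye Hoechst and imaged, and hits were compounds raising the count of nuclei showing high fluorescence intensity.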
The depositor's hits bear a star; i = inactive; ? = inconclusive; · = no result shown; [ ] = remark or other dose. Unless noted, calls follow the shape of the dose curve; as a rule, active = well fitted curve in the direction sought with a large enough effect; inconclusive = small, poorly fitted or top-dose-only effect, or another doubt; inactive = no such curve, though single readings can be large; an effect the other way counts as inactive or inconclusive. Potency is read from the fitted curve at half-maximal effect.

SMILES | MCF10A rereplic | KB-3-1 tox | KB-V1 cytotox | PINK1 expr mod | SW480 rereplic
C[N+](C)(C)c1ccc(/C=C/c2ccnc3ccccc23)cc1 | · | 18µM* | ? | 32µM* | ·
O=C(Nc1ccc(Cc2ccncc2)cc1)C1CCC(N2C(=O)C3C4C=CC(C5CC45)C3C2=O)CC1 (configuration not stated) | ? | ? | 12µM* | 1% | 14%
Cc1ccccc1OCc1nc(-c2ccc(NC(=O)c3ccc4c(c3)OCO4)cc2)no1 | 21µM* | i | ? | -1% | ?
OC(CN1CCN(c2ccccc2Cl)CC1)c1ccccc1 (configuration not stated) | ? | ? | i | 8% | 23µM*
COc1ccc(-c2cc(C3CCN(c4ccc(C(C)=O)cc4[N+](=O)[O-])CC3)[nH]n2)cc1 | 14% | ? | 15µM* | -19%[38.3 µM] | 8%
O=C(Nc1cccn2ncnc12)c1cccc(C(F)(F)F)c1 | 3% | i | i | -1% | -11%
CCOC(=O)N1CCN(C(=O)CCN2C(=O)/C(=C\c3ccc(OC)c(OC)c3)SC2=S)CC1 | · | i | ? | 32µM* | ·
c1ccc(Cn2nnc3c(Nc4ccc5c(c4)OCO5)nc(C4CC4)nc32)cc1 | 10µM* | i | i | ? | 2%
COc1ccc(-n2cnnc2SCC(=O)NC2CCCCC2)cc1 | 1% | i | 23µM* | -2% | 3%
O=C(Nc1ccc(F)cc1)c1cccc(N2C(=O)C3C4CCC(C4)C3C2=O)c1 (configuration not stated) | -2% | ? | 10µM* | -2% | 1%
COc1ccc(-c2cc(NC=O)c3ncc(-c4cccc(C(=O)NCCN(C)C)c4)n3c2)c(OC)c1 | · | i | i | -1% | ·
Cc1ccccc1CNC(=O)c1ccc2sc([C@H]3C[C@H](O)[C@@H](CO)O3)nc2c1 | · | i | i | 1% | ·
CS(=O)(=O)c1ncc(Cl)c(C(=O)Nc2ccc3ccccc3c2)n1 | ? | i | i | -1% | 1.2µM*
Cc1noc(C)c1C(=O)OCC(=O)N1CCc2ccccc21 | 3% | i | ? | 12% | -10%
CN1CC=C2C(C#N)=C(N)C(C#N)(C#N)C(Cc3ccccc3)C2C1 (configuration not stated) | 1% | i | i | 18µM* | -2%
O=C(Nc1ccc(N2CCN(c3ncccc3C(F)(F)F)CC2)nc1)c1cccs1 | ? | 16µM* | 18µM* | -1% | 0%
O=C(NC(c1ccc(Cl)cc1)c1c(O)ccc2ccccc12)c1ccccc1 (configuration not stated) | ? | ? | 21µM* | ? | ?
CC(Oc1cc(F)ccc1[N+](=O)[O-])C(=O)Nc1ccc(S(=O)(=O)N2CCCC2)cc1 (configuration not stated) | 21µM* | i | ? | -2% | 16µM*
CCCc1cc(C(=O)N2CCCC(Nc3ccc(C)c(C)c3)C2)n(C)n1 (configuration not stated) | ? | i | ? | 1% | ?
N#Cc1cccc(OCCCN2CCC(C(O)(c3ccccc3)c3ccccc3)CC2)c1 | · | ? | 23µM* | 2% | ·
Cc1ccc(SCc2nc3ccccc3[nH]2)cc1 | -1% | i | i | -1%[38.3 µM] | ?
CCN(CC)CCNC(=O)Cn1nc(Cc2ccncc2)c2ccccc2c1=O | -3% | i | ? | 1% | -22%
CCOC(=O)C(=O)NNc1cccc(C)c1C | 8.2µM* | i | i | 1% | -78%
CC1=CC(C)(C)N(C(=O)CSc2nnc(N)s2)c2cc(C)c(C)cc21 | ? | i | 12µM* | 1%[38.3 µM] | -4%
CCCCCCn1c(=O)c(-c2ccccc2)c(O)c2ccccc21 | 2% | i | i | 4% | -6%
SMILES | MCF10A rereplic | KB-3-1 tox | KB-V1 cytotox | PINK1 expr mod | SW480 rereplic
CCc1ccc(-c2nc(CN3CCC(C(=O)NCCN(CC)c4ccccc4)CC3)c(C)o2)cc1 | ? | i | 4.6µM* | -1% | ?
CO/N=C/c1ccc(N2CCCC2)c([N+](=O)[O-])c1 | -7% | i | ? | 0% | -5%
COc1cc2c(cc1OC)C1=C(C#N)CCC(=O)N1CC2 | 2% | 16µM* | 4.6µM* | -1% | -7%
COc1cc(C(=O)Nc2nc(-c3ccc(F)cc3)cs2)ccc1OCC(=O)N1CCOCC1 | 23µM* | i | i | -1% | 1%
CC(=O)Nc1ccc(NC(=O)Cn2c(=O)n(-c3ccccc3)c(=O)c3oc4ccccc4c32)cc1 | -5% | i | i | 1% | -7%
CCOc1ccc(C(c2c(NC(=O)c3ccccc3)sc(C)c2C)N2CCN(CCO)CC2)cc1 (configuration not stated) | ? | ? | ? | 5% | 3.7µM*
CCOC(=O)c1ccccc1NC(=O)C1CC(=O)N(C2CCCCC2)C1 (configuration not stated) | -4% | i | i | -1% | 4%
CCCCCN(C(=O)CCC(=O)OCc1ccc(C(C)(C)C)cc1)c1c(N)n(CCCC)c(=O)[nH]c1=O | 21µM* | i | i | -1% | -1%
COc1cccc(C2=CC(=O)C[C@H](c3ccc(Cl)cc3)C2)c1OC | 23µM* | i | i | 0% | 0%
O=C(c1ccc(CS(=O)c2ccccc2Cl)o1)N1CCN(C2CCCCC2)CC1 (configuration not stated) | · | i | i | 11% | ·
COC(c1ccc(Cl)cc1)(c1ccc(Cl)cc1)C(Oc1nc(C)cc(C)n1)C(=O)O (configuration not stated) | 2% | i | i | -1% | -6%
COc1ccc(NC(=O)C2(C)Cc3c(-c4ccc5c(c4)OCO5)ccnc3O2)cn1 (configuration not stated) | · | 5.8µM* | 12µM* | 1% | ·
Cc1cc(OCC(=O)Nc2sc3c(c2C(N)=O)CCCC3)ccc1C(C)C | · | i | ? | 0% | ·
Fc1ccccc1N1CCN(c2ncnc3onc(-c4ccc(Cl)cc4)c23)CC1 | · | i | i | 3% | ·
COc1ccc(C(=O)COC(=O)CCS(=O)(=O)c2ccc(C)cc2)c(OC)c1 | 0% | i | i | 0% | 0%
Cc1cc2ncn(/N=C/c3ccc([N+](=O)[O-])s3)c2cc1C | -5% | i | ? | 6% | ?
c1cc(Nc2cccc3nccnc23)c2nccnc2c1 | 13% | ? | ? | 1% | 8.2µM*
Cc1cc(S(=O)(=O)Nc2cc3c(cc2NCc2ccccc2)n(C)c(=O)n3C)ccc1F | · | i | 21µM* | 3% | ·
CCC(C)(C(=O)NC1CCCC1)N(Cc1cccs1)C(=O)c1ccc2c(c1)OCO2 (configuration not stated) | 2% | i | ? | -1% | 12%
O=C(CN1C(=O)c2cccc3cccc(c23)C1=O)NCCN1CCOCC1 | 1.8µM* | i | i | 3% | -9%
Cc1ccc(-n2cc(C(=O)c3cc(Cl)ccc3O)cc(C#N)c2=O)cc1 | ? | i | 16µM* | 18µM* | 7%
CCCCn1nc(NC(=O)c2cccc(Cl)c2)c2cc3ccccc3nc21 | · | i | i | 0% | ·
N#Cc1ccc(CN2CCN(C(=O)CC(NC(=O)c3ccccc3)c3ccccc3)CC2)cc1 (configuration not stated) | 10% | ? | i | 6% | 7%
COc1ccc(S(=O)(=O)Cc2ccc(C(=O)N3CCN(c4cccc(C)c4)C(C)C3)o2)cc1 (configuration not stated) | 6.5µM* | 3.3µM* | i | 13% | 15µM*
O=C1NC(Cc2ccc(O)cc2)c2nc3cc(F)ccc3c(=O)n2-c2cc3ccccc3cc21 (configuration not stated) | · | 15µM* | ? | 1% | ·
